TRHR PAM: qHTS for Small Molecule Agonists and Allosteric Enhancers of Human TRH Receptor: Primary Screen for Enhancers; enhancement, % at 2 µM; 0.66% of 360,000 active; Thyrotropin-releasing hormone receptor (Homo sapiens), P34981; TRHR cells, fluo-8 calcium fluorescence, EC20 TRH enhancement; in the data active means enhancement above about 30%; further: 0% is about no effect
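TRHR-expressing cells loaded with fluo-8 calcium dye were read kinetically (ex 480/em 530) during compound addition, then stimulated with an EC20 of TRH (10 nM final). Enhancement of the Gq-mediated intracellular calcium response was scored.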
TRHR ag: qHTS for Small Molecule Agonists and Allosteric Enhancers of Human TRH Receptor: Primary Screen for Agonists. Thyrotropin-releasing hormone receptor (Homo sapiens), P34981. TRHR cells, calcium flux fluo-8, FDSS agonist mode. activation, % at 2 µM. 0.18% of 360,000 active. AID 493084, 2011; further: 0% is about no effect
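TRHR-expressing cells, plated overnight in medium with 10% serum, were loaded with fluo-8 calcium dye at room temperature. After a 10 s baseline, library compound was pin-added and calcium release was recorded kinetically (ex 480/em 530) as agonist response.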
D1 potentiator: Potentiators of Human D1 Dopamine Receptor: qHTS; HEK293 TREx D1 cells, calcium flux, dopamine EC20 potentiation; D(1A) dopamine receptor (Homo sapiens), P21728; potentiation, % at 10 µM; 0.036% of 360,000 active; in the data active means potentiation above about 30%; further: 0% is about no effect
Target sequence (P21728 whole entry, looked up): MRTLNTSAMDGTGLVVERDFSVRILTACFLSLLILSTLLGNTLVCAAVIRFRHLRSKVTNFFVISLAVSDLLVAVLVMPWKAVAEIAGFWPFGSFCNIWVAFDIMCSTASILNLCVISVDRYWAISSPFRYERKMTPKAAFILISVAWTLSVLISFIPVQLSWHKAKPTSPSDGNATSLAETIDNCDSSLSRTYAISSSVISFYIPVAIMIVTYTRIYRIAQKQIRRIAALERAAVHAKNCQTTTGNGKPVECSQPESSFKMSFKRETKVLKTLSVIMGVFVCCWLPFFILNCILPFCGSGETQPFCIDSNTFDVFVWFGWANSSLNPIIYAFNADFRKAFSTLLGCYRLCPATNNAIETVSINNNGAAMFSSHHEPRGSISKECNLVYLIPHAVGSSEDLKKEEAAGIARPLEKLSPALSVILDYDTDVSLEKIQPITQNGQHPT
D1 ag: Allosteric Agonists of the Human D1 Dopamine Receptor: qHTS. D(1A) dopamine receptor (Homo sapiens), P21728. HEK293 T-REx D1 cells, calcium flux, agonist mode. activation, % at 2 µM. 1% of 360,000 active. AID 504660, 2011; further: 0% is about no effect
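Tetracycline-induced HEK293 TREx D1 cells, force-coupled to calcium signalling, were dye-loaded with a no-wash calcium kit. Compound was pin-added after a 10 s baseline. Fluorescence was read kinetically at 1 cycle/s for 180 s, with calcium rises flagged as agonism.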
D1 antagonist: Antagonist of Human D 1 Dopamine Receptor: qHTS; AID 504652, 2011; HEK293 TREx D1 cells, calcium flux, dopamine EC80; stronger effect = lower value; activity change, negative = inhibition, % at 10 µM; 3.2% of 360,000 active; D(1A) dopamine receptor (Homo sapiens), P21728; in the data active means activity change below about -30%; further: on the % scale 0 is the no-effect control and ±100 the full control effect
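Calcium flux readout: force-coupled, inducible Hek293 Trex D1 line, cells induced overnight at 30 C with tetracycline, dye-loaded 30–90 min at RT. Antagonism scored against EC80 dopamine challenge given 180 s after compound.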
Active calls of the source: *; . = no result given. Most compounds without a hit are left out; they make up all but 4.6% or so of the library. Unless noted, no stated cut-off is given here; in the data, active means activation above about 30%; inactive means the rest.

SMILES	TRHR PAM	TRHR ag	D1 potentiator	D1 ag	D1 antagonist
COc1ccc(-c2noc(CNC(=O)c3ccccc3Br)n2)cc1	5	1	-2	4	-3
CCn1cc(C(=O)NCCCOC)c(=O)c2cc(S(=O)(=O)N(C)C3CCCCC3)ccc21	4	0	1	0	8
Cc1ccc2nc(-c3ccc(N4C(=O)CC(N5CCN(CCO)CC5)C4=O)cc3)sc2c1 (stereo not drawn)	-4	1	-4	5	-36*
Cc1noc(/C=C/c2ccco2)c1S(=O)(=O)N1CCC(C(=O)Nc2ccc(F)c(Cl)c2)CC1	4	-1	4	10	-48*
O=C(c1cccc(Cl)c1)N1c2ncnn2C2(CCCCC2)[C@@H]2CCCC[C@@H]21	6	-1	-1	4	-7
NS(=O)(=O)c1ccc(CCNCc2ccccc2OCc2ccc(Cl)cc2)cc1	-6	2	-8	53*	-48*
CCOC(=O)c1c(C)[nH]c(CCC(=O)NCCCN2CCN(c3ccc(F)cc3)CC2)c1C	-4	0	-6	0	-37*
CCOC(=O)Cn1nnnc1CN1CCN(c2ccc(OC)cc2)CC1	34*	1	-3	4	-2
O=C(N/N=C/c1cn(CCOc2ccccc2)c2ccccc12)c1ccncc1	0	0	-5	3	-34*
CCOC(=O)C1C(=O)NC(c2ccccc2)=NC1c1ccc(Cl)cc1 (stereo not drawn)	-3	0	0	1	-11
Cc1cc(=O)oc2ccc(OCC(=O)N(Cc3ccc(F)cc3)Cc3ccco3)cc12	-5	0	-6	17	-42*
COc1ccc(C2(C(N)=O)CCCCC2)cc1OC	-6	0	0	4	-2
Cc1ccc(S(=O)(=O)N(Cc2cccc(C(F)(F)F)c2)C(=O)N2CCN(C)CC2)cc1	3	0	-4	2	-7
CCOC(=O)c1scc(-c2ccccc2)c1S(=O)(=O)Nc1ccc(N(C)C)cc1	53*	-1	-5	2	-9
COC(=O)c1c(C)[nH]c(C(=O)C(C)OC(=O)C2CC(=O)N(c3ccc(C)cc3)C2)c1C (stereo not drawn)	-5	0	.	26	-1
O=C1c2ccccc2C(O)N1c1ccc(Cl)cc1 (stereo not drawn)	-3	0	2	0	-1
CCCn1c(=O)c(C(=O)NNC(=O)c2ccc(Cl)cc2Cl)c(O)c2ccccc21	-1	4	-6	41*	-13
COc1ccc(NC(=O)c2sc3nc(C)c(C(=O)Nc4ccc(C)cc4C)c(-c4sccc4C)c3c2N)cc1	-3	3	2	15	10
CCOC(=O)c1cc(S(=O)(=O)Nc2ccc(Br)c(C)c2)[nH]n1	-1	0	3	2	-3
COCCNC(=O)C(c1ccc(C)o1)N(Cc1ccc(OC)cc1)C(=O)Cn1nnc2ccccc21 (stereo not drawn)	-1	0	-9	56*	-11
Cc1ccn2c(c1)nc(=O)c1cc(S(=O)(=O)N3CCC(C)CC3)c(Cl)cc12	-1	0	0	0	7
CCN(CC)S(=O)(=O)c1cccc(S(=O)(=O)N2CCCCC2)c1	-8	0	-6	3	-33*
CCC(=O)c1cc(-c2nc3ccccc3n2C)n(C)c1	4	0	-2	0	-12
COc1ccc(C(=O)NCc2c(C)oc(C)c2C(=O)O)cc1	39*	1	12	2	-10
O=C(C1CCCCC1)N1CCCn2c1nc1ccccc12	3	0	-1	7	-45*
SMILES	TRHR PAM	TRHR ag	D1 potentiator	D1 ag	D1 antagonist
CCOc1ccc(S(=O)(=O)N(CC(=O)Nc2ccc3c(c2)OCO3)c2ccc(C)cc2)cc1	4	0	-2	9	-16
Cc1ccc(C(=O)NCCSc2c(C)[nH]c3ccccc23)cc1[N+](=O)[O-]	-2	0	-11	0	-70*
CCOc1ccc(NC(=O)CCCn2c(C)c3cnn(-c4ccccc4)c(=O)c3c2C)cc1	5	-1	0	-2	0
O=C(Nc1nc(-c2ccccc2)cs1)c1ccccc1NS(=O)(=O)c1ccc(F)cc1	13	4	-6	15	-48*
COc1cc(/C=N/NC(=O)c2ccc3nc[nH]c3c2)cc(OC)c1OC	14	2	-1	0	7
COc1ccc(-c2cc3ccc(O)c(CN4CCCC(C)C4)c3oc2=O)cc1OC (stereo not drawn)	4	32*	-3	2	15

High-throughput results deposited in PubChem by National Center for Advancing Translational Sciences (NCATS).
